Results on 46 compounds are retold here after PubChem BioAssay AID588458 (Sanford-Burnham Center for Chemical Genomics, 2011).

Each structure is given as a SMILES string. About 3,000 (0.83%) of roughly 360,000 compounds were called active. Cut-off read from the data, not from the text of the source: active = inhibition above about 50%; inactive = the rest. For the sample, actives were picked, then their nearest neighbours and some compounds at random.

The target of this experiment is DNA (cytosine-5)-methyltransferase 1 (Homo sapiens) (UniProt P26358). The experiment can be described thus: human DNMT1 methyltransferase inhibitors, primary screen, biochemical, molecular beacon, fluorescence, HinP1I cleavage, uHTS (AID 588458). As to conditions: at 10 µM, active compounds read high.
Chain of DNA (cytosine-5)-methyltransferase 1 (Homo sapiens) (P26358 504-1616 limits assumed): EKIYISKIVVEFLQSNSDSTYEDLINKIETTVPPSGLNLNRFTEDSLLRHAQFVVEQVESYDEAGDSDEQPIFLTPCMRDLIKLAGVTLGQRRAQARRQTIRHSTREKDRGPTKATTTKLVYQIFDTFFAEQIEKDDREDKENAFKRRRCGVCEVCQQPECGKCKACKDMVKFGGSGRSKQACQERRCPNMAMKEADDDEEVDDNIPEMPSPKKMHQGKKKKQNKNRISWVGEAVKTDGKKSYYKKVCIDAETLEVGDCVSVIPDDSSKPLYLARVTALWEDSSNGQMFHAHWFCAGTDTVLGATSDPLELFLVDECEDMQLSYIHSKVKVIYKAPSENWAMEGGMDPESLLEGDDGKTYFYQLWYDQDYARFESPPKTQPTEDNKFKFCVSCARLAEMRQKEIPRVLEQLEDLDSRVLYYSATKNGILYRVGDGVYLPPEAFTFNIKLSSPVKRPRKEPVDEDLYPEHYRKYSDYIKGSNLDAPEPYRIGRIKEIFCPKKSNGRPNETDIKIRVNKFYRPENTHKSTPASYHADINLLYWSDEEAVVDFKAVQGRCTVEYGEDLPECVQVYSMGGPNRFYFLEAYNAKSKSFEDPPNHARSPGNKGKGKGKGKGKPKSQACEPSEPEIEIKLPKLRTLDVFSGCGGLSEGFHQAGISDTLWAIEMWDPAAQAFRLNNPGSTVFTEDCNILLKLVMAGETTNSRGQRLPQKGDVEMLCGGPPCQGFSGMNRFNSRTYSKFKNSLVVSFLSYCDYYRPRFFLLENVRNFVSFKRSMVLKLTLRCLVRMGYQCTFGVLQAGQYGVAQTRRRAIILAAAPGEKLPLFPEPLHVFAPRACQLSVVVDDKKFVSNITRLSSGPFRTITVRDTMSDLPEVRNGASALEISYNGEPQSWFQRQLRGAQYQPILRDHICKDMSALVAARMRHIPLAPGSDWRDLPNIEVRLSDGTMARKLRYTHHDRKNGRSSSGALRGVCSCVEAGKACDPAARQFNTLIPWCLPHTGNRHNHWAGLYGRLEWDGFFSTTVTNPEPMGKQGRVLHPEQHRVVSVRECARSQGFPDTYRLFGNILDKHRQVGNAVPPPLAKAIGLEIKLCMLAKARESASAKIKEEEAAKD
As for `CCS(=O)(=O)C1=NSC2=NC(=O)/C(=C\c3ccc(OS(=O)(=O)c4ccccc4)cc3)C(=N)N21`, the inhibition (reported as % activation of signal) was -8.29% (inactive).

In the case of `CCOC(=O)c1c(NC(=O)Cn2nc(C(F)(F)F)cc2C)sc2c1CCC2`, the inhibition (reported as % activation of signal) is -22.3% (inactive).

As to `COc1cccc(NC(=O)c2ccc3c(SCC(=O)O)c4c(nc3c2)CCCC4)c1`, the inhibition (reported as % activation of signal) is 9.48% (inactive).

In the case of `COc1ccc2sc(-c3ccc(S(C)(=O)=O)cc3)c(C#Cc3cncn3C)c2c1`, the inhibition (reported as % activation of signal) is -10.4% (inactive).

For `Clc1cc(NC2CCCCC2)ncn1`, the inhibition (reported as % activation of signal) is 1.17% (inactive).

In the case of `Cc1ccc(C)c(-c2nnc(NC(=O)CS(=O)(=O)c3ccccc3)o2)c1`, the inhibition (reported as % activation of signal) was 2.2% (inactive).

As to `O=C(COC(=O)c1ccccc1)Nc1ccccc1Sc1ccccc1`, the inhibition (reported as % activation of signal) was 0.84% (inactive).

Regarding `O=C(CCC(=O)N1CCCC1)Nc1ccc([N+](=O)[O-])cc1`, the inhibition (reported as % activation of signal) is 0.7% (inactive).

With `Cc1ccc(-c2nn(-c3ccccc3)cc2/C=C2\SC(=S)N(CCCCCC(=O)O)C2=O)o1`, the inhibition (reported as % activation of signal) was 87.9% (active).

Turning to `Cc1cccc(C)c1OCCN1CCOCC1`, the inhibition (reported as % activation of signal) is 0.32% (inactive).

In the case of `CCCn1nc(C(=O)OCc2nc(N)nc(Nc3ccccc3C)n2)c2ccccc2c1=O`, the inhibition (reported as % activation of signal) is -3.44% (inactive).

Take `COc1cc(NC(=O)CCNC(=O)Cn2ccc3ccccc3c2=O)cc(OC)c1OC`: the inhibition (reported as % activation of signal) was -1.53% (inactive).

Consider `COc1ccc(Cl)cc1NC(=O)CN(C)C(=O)c1cn(-c2ccccc2)nc1-c1cccs1`, for which the inhibition (reported as % activation of signal) is -24.5% (inactive).

On to `CC(C)Cc1nc(Cl)c(C#N)c2c1CCC2`, for which the inhibition (reported as % activation of signal) is 3.27% (inactive).

In the case of `N#Cc1ccccc1CN1C(=O)S/C(=C/c2cccn2-c2cccc(C(=O)O)c2)C1=O`, the inhibition (reported as % activation of signal) is 102% (active).

As to `Cc1ccn2c(c1)nc(=O)c1cc(S(=O)(=O)N3CCC(C)CC3)ccc12`, the inhibition (reported as % activation of signal) was 2.87% (inactive).

For the compound `O=c1c2cc([N+](=O)[O-])ccc2nc2n1CCC2`, the inhibition (reported as % activation of signal) is 2.73% (inactive).

For the compound `COC(=O)/C=C\C(=O)Nc1cccc([N+](=O)[O-])c1`, the inhibition (reported as % activation of signal) was 1.93% (inactive).

For the compound `COc1ccc(S(=O)(=O)N2CCC(C(=O)NCCC(=O)NCCc3cccc(F)c3)CC2)cc1`, the inhibition (reported as % activation of signal) is 2% (inactive).

With `CC(c1nnc(SCC(=O)Nc2sccc2C#N)n1-c1ccc(Cl)cc1)N(C)C` (stereo unspecified), the inhibition (reported as % activation of signal) is -2.07% (inactive).

With `Cc1ccc(/C=C/C(=O)OCC(=O)Nc2cccnc2Cl)cc1`, the inhibition (reported as % activation of signal) was 0.14% (inactive).

With `O=C(NCCN1C(=O)S/C(=C\c2cccnc2)C1=O)c1cccc(OC(F)F)c1`, the inhibition (reported as % activation of signal) is -3.23% (inactive).

In the case of `C[C@H]1CN([C@@H](C)CO)C(=O)CCCn2cc(nn2)CO[C@@H]1CN(C)S(=O)(=O)c1ccccc1C#N`, the inhibition (reported as % activation of signal) is 8.79% (inactive).

For `CC(C)(C)NC(=O)C(c1ccncc1)N(C(=O)CNC(=O)c1ccco1)c1ccc2c(c1)OCO2` (stereo unspecified), the inhibition (reported as % activation of signal) was -1.68% (inactive).

`Cc1ccc(NC(=O)OCCNC(=O)c2ccncc2)cc1`: the inhibition (reported as % activation of signal) is 0.6% (inactive).

For `CCOC(=O)C/C(C)=N\Nc1ccc([N+](=O)[O-])cc1[N+](=O)[O-]`, the inhibition (reported as % activation of signal) was 8.42% (inactive).

Take `O=C(N/N=C/c1cccc(OC(=O)c2ccc([N+](=O)[O-])cc2)c1)c1cccnc1`: the inhibition (reported as % activation of signal) was 2.43% (inactive).

For the compound `CC1(C(=O)NS(=O)(=O)c2ccccc2)CCN1C(=O)C/C=C/c1ccccc1` (stereo unspecified), the inhibition (reported as % activation of signal) was 84.5% (active).

With `CCNC(=O)C1CCCN(C(=O)c2cc(F)ccc2C)CC1` (stereo unspecified), the inhibition (reported as % activation of signal) is 58% (active).

`O=C(c1cc(-c2ccco2)nc2ccccc12)N(Cc1nnc(-c2ccc(Cl)cc2)o1)C1CC1`: the inhibition (reported as % activation of signal) was 13.4% (inactive).

With `O=C(CC1C(=O)NCCN1Cc1ccc(-c2ccccc2)cc1)NCc1ccncc1` (stereo unspecified), the inhibition (reported as % activation of signal) was -12.2% (inactive).

As to `CCN1C(=O)c2cccc3c(N)ccc1c23`, the inhibition (reported as % activation of signal) was 51.2% (active).

In the case of `O=[N+]([O-])c1cc(S(=O)(=O)Nc2cccc(Cl)c2)ccc1N=Nc1c(O)[nH]c2ccccc12`, the inhibition (reported as % activation of signal) was 56.3% (active).

`O=C(NNc1ccccn1)c1ccc(Cl)nc1`: the inhibition (reported as % activation of signal) was 80.7% (active).

In the case of `COc1ccc(/C=C/C(=O)c2c(O)cc(OC)cc2OC)cc1`, the inhibition (reported as % activation of signal) was -2.91% (inactive).

With `O=C(NCCS(=O)(=O)c1ccc(Br)cc1)c1ccccc1Cl`, the inhibition (reported as % activation of signal) was 2.79% (inactive).

`Cc1ccccc1CSCC(=O)NC(=O)NC(C)(C)C`: the inhibition (reported as % activation of signal) is -1.56% (inactive).

Turning to `Cc1ccc(C(=O)NNc2ncnc3ccccc23)cc1`, the inhibition (reported as % activation of signal) was 2.1% (inactive).

With `Cc1cccc(C)c1NC(=O)C1(C)c2cccc[n+]2CC(=O)N1Cc1cccs1` (stereo unspecified), the inhibition (reported as % activation of signal) is -3.99% (inactive).

On to `Cc1[nH]c2ccccc2c1C(=O)COC(=O)c1c(-c2ccccc2)noc1C`, for which the inhibition (reported as % activation of signal) is -10.3% (inactive).

Consider `CCOC(=O)N1CC=C2C(C#N)=C(N)C(C#N)(C#N)[C@H](c3cccs3)[C@H]2C1`, for which the inhibition (reported as % activation of signal) is 70.4% (active).

As to `COc1cc(CC(=O)N2CCC(n3nccc3NC(=O)C3CC3)CC2)cc(OC)c1OC`, the inhibition (reported as % activation of signal) is 0.88% (inactive).

For the compound `COc1ccc(-c2ccc3c(c2)[C@@H]2C[C@H](N(C)S(=O)(=O)c4ccccc4)[C@H]([C@H](C)O)C(=O)N2CC3)cc1`, the inhibition (reported as % activation of signal) is -4.42% (inactive).

For the compound `CN1C(=O)c2cccc3c(N)ccc(c23)C1=O`, the inhibition (reported as % activation of signal) is 68.8% (active).

`CC(C)c1ccc(Nc2nnc(SCC(=O)c3nnc(-c4ccccc4)o3)s2)cc1`: the inhibition (reported as % activation of signal) was 79.2% (active).

With `CC(C)CC(CCc1ccccc1)OS(N)(=O)=O` (stereo unspecified), the inhibition (reported as % activation of signal) is 4.1% (inactive).
